We go through 105 compounds from PubChem BioAssay AID651593 (National Center for Advancing Translational Sciences (NCATS), 2012).

Molecules are shown by their SMILES. Among all 1,100 compounds or so, about 860 (78%) were called active. About 19% were inconclusive and are not listed. Calls follow the shape of the dose curve; as a rule, active = well fitted activation curve with a large enough effect; inconclusive = small, poorly fitted or top-dose-only effect; inactive = flat fitted curve, though single readings scatter. So high a share suggests a set chosen from earlier hits. The list shows a part of the results.
Potency is read from the fitted curve at half-maximal effect.

This assay in a line: qHTS of Nrf2 Activators: Hit Validation in Primary Assay. Also: nearly all actives have a fitted effect of over 70% in size. As to activation: 0% is about no effect. To be noted: Nrf2/ARE reporter cell assay; Potency: activation; series mostly up to 46.1 µM; activation: at the top concentration. The gist of the method: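 Luminescence from Steady-Glo lysis reagent, read after 30 min, reported ARE-luciferase activity in AREc32_fluc stable cells. Compounds were tested at several concentrations, incubated 24 h at 37 °C with 5% CO2 following overnight seeding.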
Consider `c1ccc(-c2ccc3c(c2)NC(C2Nc4cc(-c5ccccc5)ccc4O2)O3)cc1` (stereo not given), for which the “activation” value was 3.34% (inactive). `Cc1ccc(O)c(NC(=O)c2cc([N+](=O)[O-])ccc2Cl)c1`: the Potency was 2.91 µM (active). On to `O=C(Nc1ccccn1)Nc1ccccc1Cl`, for which the Potency is 9.2 µM (active). For the compound `O=C(/C=C/c1ccccc1)Nc1ncn[nH]1`, the Potency was 3.66 µM (active). For `O=C(Nc1ccccc1C(=O)NCCc1ccccc1)c1ccco1`, the Potency is 2.06 µM (active). Regarding `Oc1ccc(NCc2cccc(OCc3ccc(F)cc3)c2)cc1`, the “activation” value was 21.5% (inactive). With `N#C/C(=C\c1ccccc1[N+](=O)[O-])c1nc(C2CC2)cs1`, the Potency is 11.6 µM (active).

As to `N/C(=N\OC(=O)c1cccc2ccccc12)c1ccc(Br)cc1`, the Potency was 9.2 µM (active). For `O=[N+]([O-])c1ccc(Cl)cc1C=NNc1ccccn1`, the Potency is 3.26 µM (active). In the case of `O=[N+]([O-])c1cccc(-c2nc(-c3ccccn3)no2)c1`, the Potency was 2.06 µM (active).

`O=c1oc2ccc(Cl)cc2nc1/C=C(\O)c1ccco1`: the Potency was 14.6 µM (active). `O=C1C(=Cc2cccc(Cl)c2)Cc2ccccc21`: the Potency is 4.61 µM (active). Still for that read-out and setting: the value for `Brc1ccc(C2=CC(c3ccco3)n3nnnc3N2)cc1` (stereo not given) was 9.2 µM (active); that for `CC1(C)C(=O)OC(/C=C/c2cccc([N+](=O)[O-])c2)C(C)(C)C1=O` (stereo not given) was 1.03 µM (active); that for `O=C(/C=C/c1cccc([N+](=O)[O-])c1)n1cnc2ccccc21` was 4.61 µM (active). With `Oc1c(-c2cc(-c3ccco3)[nH]n2)ccc2ccccc12`, the Potency is 2.31 µM (active). Turning to `O=C(Oc1ccccc1/C=C\C(=O)c1cc2ccccc2o1)c1ccccc1`, the Potency was 4.61 µM (active).

For `O=C(Nc1nccc(-c2cccs2)n1)c1cccs1`, the Potency is 2.59 µM (active). The same measure, in the same setting: for `O=C(/C=C/c1ccc(-c2ccccc2[N+](=O)[O-])o1)c1ccc(Br)cc1` the value was 1.84 µM (active); for `CC1CN(c2sc(S(C)(=O)=O)nc2S(=O)(=O)c2ccc(Cl)cc2)CC(C)O1` (stereo not given), 6.51 µM (active).

Regarding `N/C(=N\OC(=O)c1cc(Cl)ccc1Cl)c1cccnc1`, the Potency was 2.59 µM (active). As for `CC(=O)Nc1ccc(O)c(-c2nc3ccccc3s2)c1`, the Potency was 2.06 µM (active). Turning to `Cc1csc2c(=O)sc(NC(=O)c3ccc(F)cc3Cl)nc12`, the Potency is 2.59 µM (active). The same measure, in the same setting: the value for `O=c1cc(-c2cccc(Br)c2)oc2cccc(O)c12` was 5.8 µM (active); that for `COC(=O)CSc1nc2ccccn2c(=O)c1C=O` was 20.6 µM (active).

With `O=[N+]([O-])c1cc(Cl)cc2c1nc(NCCO)c1ccccc12`, the Potency was 10.3 µM (active). As to `COc1ccccc1C(=O)NCc1nc2cccnc2n1Cc1ccc(F)cc1`, the Potency is 2.91 µM (active). Consider `O=C(NCc1ccccc1)c1c(Cl)nc(Cl)c(Cl)c1Cl`, for which the Potency is 2.91 µM (active). With `Cc1ccccc1CS(=O)(=O)c1cnc2ccccc2n1`, the Potency is 16.4 µM (active). As to `FC(F)(F)c1cc(-c2ccco2)nc(NCc2ccco2)n1`, the Potency is 11.6 µM (active).

As to `Cc1ccc(C(=O)N/N=C/c2ccc(-c3ccc(Br)cc3[N+](=O)[O-])o2)o1`, the Potency is 5.8 µM (active). On to `Cc1cc(NC(=O)c2ccccc2)nc2c1c(=O)oc1ccccc12`, for which the Potency is 1.46 µM (active). For `O=C(N/N=C/c1ccco1)Nc1ccccc1`, the Potency was 8.2 µM (active). For `O=C(Nc1ccccc1C(=O)N/N=C/c1ccco1)c1ccccc1`, the Potency was 2.31 µM (active). With `CCN=c1scc(C)n1/N=C/c1ccsc1`, the Potency was 7.31 µM (active). As to `c1ccc2c(-c3nc4ncccc4o3)cccc2c1`, the Potency was 6.51 µM (active).

With `O=[N+]([O-])c1cccc(/C=C/c2ccccn2)c1`, the Potency was 4.61 µM (active). In the case of `O=C(Nc1cc(-c2nc3cc(Cl)ccc3o2)ccc1Cl)c1ccco1`, the Potency is 1.3 µM (active). As for `Cc1ccc2cccc(NC(=S)NC(=O)c3ccccc3)c2n1`, the Potency is 4.61 µM (active). For the compound `O=C(NC(=S)Nc1ccc(Cl)cn1)c1cccs1`, the Potency is 2.91 µM (active). For the compound `O=C(CSc1nnc2c(n1)[nH]c1ccccc12)NCc1ccco1`, the Potency is 20.6 µM (active). As to `O=C(O)c1ccc(-n2ncc(Cl)c(Cl)c2=O)cc1`, the Potency is 2.91 µM (active).

Turning to `S=c1[nH]nc(COc2ccccc2)n1/N=C/C(Cl)=C/c1ccccc1`, the Potency is 4.61 µM (active). `O=C(Nc1cccnc1)C1(F)C(F)(F)C(F)(F)C(F)(F)C(F)(F)C1(F)F`: the Potency is 14.6 µM (active). `COc1ccc(Cl)cc1NC(=O)c1cc(-c2ccco2)on1`: the Potency was 2.59 µM (active).

Consider `FC(F)(F)c1cc(-c2cccs2)nc(-n2cc(Br)cn2)n1`, for which the Potency is 1.3 µM (active). Turning to `Nc1c(C(=O)c2ccc(Br)s2)oc2ccccc12`, the Potency is 5.17 µM (active). With `COC(=O)c1c(NC(=O)c2ccco2)sc(C)c1C`, the Potency is 2.59 µM (active).

Take `O=c1c2cc3c(=O)n(-c4ccccc4O)c(=O)c3cc2c(=O)n1-c1ccccc1O`: the “activation” value was 3.75% (inactive).

With `OCCC#Cc1c(-c2ccsc2)sc2ccccc12`, the Potency was 2.31 µM (active).

Take `CSc1ccccc1NC(=O)COC(=O)/C=C/c1ccco1`: the Potency is 1.16 µM (active).

Turning to `COC(=O)/C=C1/S/C(=N/N=C/c2ccco2)NC1=O`, the Potency was 0.82 µM (active). As for `O=C(CSc1ncnc2c1oc1ccccc12)c1cccs1`, the Potency is 5.17 µM (active). In the case of `O=C(N/N=C/c1ccsc1)c1ccc2ccccc2n1`, the Potency was 16.4 µM (active). The same measure, in the same setting: the value for `Clc1cccc(Cc2c(-c3ccco3)nc3c4ccccc4ccn23)c1` was 8.2 µM (active). On the same count and under the same terms, the value for `O=C(/C=C\c1ccc2c(c1)OCO2)CC1(O)C(=O)Nc2ccccc21` (stereo not given) was 23.1 µM (active). With `COc1ccc([N+](=O)[O-])cc1C1NN=C(c2ccccc2O)S1` (stereo not given), the Potency was 2.91 µM (active). On the same count and under the same terms, the value for `Cc1cc(C(=O)Nc2cc(Br)ccc2O)on1` was 13 µM (active); that for `O=C(Nc1ccc2ccccc2c1)c1ccc(Br)o1` was 2.91 µM (active); that for `CC1CCc2c(cc(-c3ccccc3)n2-c2ccc(C(=O)NC(C)C)cc2)C1` (stereo not given) was 23.1 µM (active). For `NS(=O)(=O)c1ccc(NC(=O)c2cc(-c3cccs3)nc3ccccc23)cc1`, the “activation” value was 14.1% (inactive). With `Cn1c(N/N=C/c2cccs2)cc(=O)n(C)c1=O`, the Potency was 2.59 µM (active). For the compound `O=C(COc1cccnc1[N+](=O)[O-])Nc1cccc2ccccc12`, the Potency was 16.4 µM (active). Regarding `Cc1[nH]c2ccccc2c1N=Nc1ccccc1C(=O)O`, the Potency was 2.59 µM (active). For the compound `CCOC(=O)COn1c(=O)c(-c2ccco2)[n+]([O-])c2ccccc21`, the Potency was 9.2 µM (active). With `Cc1ccc2cc3c(NC(=O)c4ccco4)nn(C)c3nc2c1`, the Potency is 2.59 µM (active). On to `COC(=O)[C@@]1(Sc2ccc(C)cc2)CC(=O)N(C(=O)/C=C/c2ccccc2)[C@@H]1c1ccccc1`, for which the Potency is 3.66 µM (active). On the same count and under the same terms, the value for `CCOC(=O)c1sc(NC(=O)c2ccco2)nc1C` was 2.59 µM (active). For `CNC(=O)C1CCN(S(=O)(=O)c2c(C)noc2/C=C/c2ccccc2F)CC1`, the Potency is 9.2 µM (active). In the case of `COc1ccc(Cl)cc1NC(=O)c1cc(-c2ccccc2O)n[nH]1`, the Potency was 2.91 µM (active). Turning to `Cc1nc([N+](=O)[O-])c(Br)n1Cc1ccccc1`, the Potency is 20.6 µM (active).

Take `c1ccc(CSc2nccc(-c3ccco3)n2)cc1`: the Potency is 20.6 µM (active).

On to `O=[N+]([O-])c1ccccc1/C=N/Nc1nccnc1Cl`, for which the Potency is 16.4 µM (active).

As to `O=C(Nc1nc2ccccc2[nH]1)c1ccc(Cl)c([N+](=O)[O-])c1`, the Potency is 20.6 µM (active). In the case of `Brc1ccccc1/C=N/Nc1ccccn1`, the Potency was 6.51 µM (active). In the case of `O=[N+]([O-])c1ccccc1N/N=C/c1c[nH]c2ccccc12`, the Potency is 2.59 µM (active). For `COc1ccc(C)c2sc(NC(=O)CCS(=O)(=O)c3ccccc3)nc12`, the Potency is 4.11 µM (active). Turning to `CCC/C(=N\NC(=O)c1ccco1)c1ccc(Cl)s1`, the Potency is 5.17 µM (active). As for `C(=Cc1cnnc2ccccc12)c1ccccc1`, the Potency is 2.91 µM (active). Regarding `Cc1sc2ncnc(Sc3nnnn3-c3ccccc3)c2c1C`, the “activation” value is 15.9% (inactive). Take `Cn1c(NCC2CCCCC2)nc2cc(-c3ccsc3)sc2c1=O`: the Potency is 2.31 µM (active). On to `COC(=O)c1sccc1NC(=O)c1ccccc1`, for which the Potency was 20.6 µM (active). Same read-out and setting: for `C#CCSc1nc(-c2ccccc2)cc(C(F)(F)F)c1C#N` the value was 11.6 µM (active); for `N#C/C(=C\C=C\c1ccccc1)C(=O)NCc1cccnc1`, 2.31 µM (active); for `Nc1nc(Nc2cccc(Cl)c2)nc(NCCO)c1[N+](=O)[O-]`, 2.59 µM (active). As for `C=CCn1c(=NC(=O)c2cc(Cl)sc2Cl)sc2cc(S(N)(=O)=O)ccc21`, the Potency was 2.31 µM (active). As for `O=[N+]([O-])c1cccc(-c2cn(-c3ccccc3)c(=S)[nH]2)c1`, the “activation” value was 18.7% (inactive). For `O=[N+]([O-])c1ccc(/C=N/Nc2ccc3ccccc3c2)o1`, the Potency was 2.91 µM (active). Regarding `CCc1nnc(NC(=O)/C=C/c2ccco2)s1`, the Potency was 6.51 µM (active).

On to `CSc1c(C#N)c(N)nc2sc(C(=O)c3ccccc3)c(N)c12`, for which the Potency is 4.61 µM (active). Regarding `Cn1nc(C(=O)Nc2c(-c3ccccc3)nc3sccn23)c2ccccc2c1=O`, the Potency was 9.2 µM (active).

As to `Cc1ccc2nsnc2c1NC(=S)NC(=O)c1ccco1`, the Potency is 4.61 µM (active).

As for `N/C(=N\OC(=O)c1cc(Cl)ccc1Cl)c1ccncc1`, the Potency is 5.17 µM (active). For `CCCc1nc([N+](=O)[O-])c(S(=O)(=O)c2ccccc2)n1CC(C)C`, the Potency is 3.26 µM (active). As for `CCOc1ncccc1-c1nc(-c2cccs2)no1`, the Potency was 18.4 µM (active).

Regarding `CC(C)(C)C(=O)/C=c1\[nH]c(=O)/c(=C\c2ccccc2F)s1`, the Potency was 2.31 µM (active). In the case of `CN(C)CCN(C(=O)/C=C/c1cccs1)c1nc2c(F)cc(F)cc2s1`, the Potency was 2.91 µM (active). Regarding `C=CCSc1nccc(-c2cc(Cl)sc2Cl)n1`, the Potency was 6.51 µM (active). For the compound `COn1c(=O)c(-c2cccc(Br)c2)[n+]([O-])c2ccccc21`, the Potency was 14.6 µM (active). Turning to `C/C(=N\NC(=S)Nc1cccc(C)c1)c1ccco1`, the Potency was 2.31 µM (active). Take `O=C(Nc1nc2ccc(F)cc2s1)c1ccc([N+](=O)[O-])o1`: the Potency is 3.66 µM (active). As for `c1ccc(-c2noc(-c3cccc4ccccc34)n2)cc1`, the Potency is 2.31 µM (active). Take `CCOC(=O)c1cnc(-c2ccccc2)nc1-c1ccccc1`: the Potency is 9.2 µM (active).

As for `O=c1oc2ccccc2nc1/C=C(\O)c1ccc(Br)cc1`, the Potency is 20.6 µM (active).

For the compound `O=C(COC(=O)/C=C/c1ccco1)Nc1ccc(F)cc1Cl`, the Potency was 5.8 µM (active).
